Assay outcomes as filed in PubChem BioAssay.
IDE exosite inh: exo-site inhibitors of human insulin-degrading enzyme. purified IDE, FL-6b probe fluorescence polarization; stronger effect = lower value. z-score at 20 µM. actives 6.3% (n = 17,000). AID 1259349;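 active = z-score of -3 or lower, meaning strong loss of probe binding signal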;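 also: His-tagged human IDE residues 42-1019 made in E. coli with 30 nM FL-6b probe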
Target sequence (P14735 42-1019 limits assumed): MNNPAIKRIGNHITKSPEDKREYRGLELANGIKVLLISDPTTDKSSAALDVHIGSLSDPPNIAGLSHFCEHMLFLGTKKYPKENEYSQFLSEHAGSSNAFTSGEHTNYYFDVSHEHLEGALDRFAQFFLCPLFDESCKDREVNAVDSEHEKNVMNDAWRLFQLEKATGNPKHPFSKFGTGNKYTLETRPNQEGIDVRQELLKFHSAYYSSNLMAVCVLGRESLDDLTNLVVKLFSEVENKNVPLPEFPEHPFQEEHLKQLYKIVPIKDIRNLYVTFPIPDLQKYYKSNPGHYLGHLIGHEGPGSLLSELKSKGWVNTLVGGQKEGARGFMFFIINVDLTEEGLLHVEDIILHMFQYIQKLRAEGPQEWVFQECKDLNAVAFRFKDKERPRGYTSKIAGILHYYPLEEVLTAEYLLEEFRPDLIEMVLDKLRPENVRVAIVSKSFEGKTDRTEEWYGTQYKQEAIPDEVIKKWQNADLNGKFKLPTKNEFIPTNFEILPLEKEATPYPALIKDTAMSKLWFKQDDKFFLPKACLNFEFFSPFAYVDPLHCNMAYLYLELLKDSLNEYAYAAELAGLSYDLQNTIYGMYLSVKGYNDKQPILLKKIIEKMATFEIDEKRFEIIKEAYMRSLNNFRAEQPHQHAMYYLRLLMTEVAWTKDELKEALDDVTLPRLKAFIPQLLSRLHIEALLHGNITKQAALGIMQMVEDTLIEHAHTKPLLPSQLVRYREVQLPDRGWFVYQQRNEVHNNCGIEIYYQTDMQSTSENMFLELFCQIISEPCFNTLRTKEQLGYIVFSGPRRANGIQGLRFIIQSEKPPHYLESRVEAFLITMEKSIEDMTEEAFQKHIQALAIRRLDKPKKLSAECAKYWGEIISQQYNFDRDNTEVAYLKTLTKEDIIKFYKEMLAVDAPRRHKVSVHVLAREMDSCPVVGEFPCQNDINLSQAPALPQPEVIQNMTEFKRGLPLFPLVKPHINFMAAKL
Numbers without * were called inactive. Many of the other results were omitted from the sample, so hits are more common in it than they were.

SMILES	IDE exosite inh
O=C(CC1CC1)N1CC(=O)N2[C@@H](CO)[C@@H](c3ccc(-c4ccccc4)cc3)[C@@H]2C1	-4.8*
O=C(c1ccncc1)N1CC(=O)N2[C@H](CO)[C@@H](c3ccc(C#CCC4CCCC4)cc3)[C@@H]2C1	0.71
CN(C)C(=O)c1cccc(-c2ccc([C@@H]3[C@H](CO)N4C(=O)CN(C(=O)C5CC5)C[C@@H]34)cc2)c1	3.8
CS(=O)(=O)N1CCCCN2[C@@H](CO)[C@@H](c3ccc(C4=CCCC4)cc3)[C@@H]2C1	0.72
Cn1cnc(S(=O)(=O)N[C@H]2CC[C@@H](CC(=O)NCC3CCCCC3)O[C@H]2CO)c1	1.1
O=C(c1ccc(F)cc1)N1CC(=O)N2[C@H](C1)[C@@H](c1ccc(C#Cc3ccc(F)cc3)cc1)[C@@H]2CO	1.7
CC(C)C(=O)Nc1ccc2c(c1)C(=O)N(C)[C@H]1CC[C@@H](CC(=O)NCCc3ccccc3)O[C@@H]1CO2	-0.65
Cc1ccccc1-c1ccc([C@H]2[C@@H](CO)N3CCCCN(S(C)(=O)=O)C[C@H]23)cc1	-7.7*
COc1ccc(-c2ccc([C@@H]3[C@H](C#N)N(C(=O)c4cccnc4)[C@H]3CO)cc2)cc1	-1.9
Cn1cnc(S(=O)(=O)N2CCCCN3[C@@H](CO)[C@@H](c4ccc(-c5ccccc5F)cc4)[C@@H]3C2)c1	-5.6*
C/C=C/c1ccc([C@H]2[C@@H](CO)N(C(=O)CC)[C@H]2CNC(=O)CC)cc1	2.4
CS(=O)(=O)N1CC(=O)N2[C@H](CO)[C@@H](c3ccc(C#CCc4ccccc4)cc3)[C@@H]2C1	0.32
CCC(=O)N1CC(=O)N2[C@@H](CO)[C@H](c3ccc(-c4ccncc4)cc3)[C@@H]2C1	1.6
CCC(=O)N1CC(=O)N2[C@@H](CO)[C@@H](c3ccc(C#CC(C)C)cc3)[C@@H]2C1	0.67
O=C(C1CC1)N1CC(=O)N2[C@H](CO)[C@@H](c3ccc(-c4ccccc4F)cc3)[C@H]2C1	1.8
CCCNC(=O)N1[C@@H](C#N)[C@@H](c2ccc(C#Cc3ccc(F)cc3)cc2)[C@@H]1CO	5.4
CC(C)CC#Cc1ccc([C@H]2[C@H](CO)N3C(=O)CN(S(C)(=O)=O)C[C@@H]23)cc1	4.6
Cc1ccccc1-c1ccc([C@H]2[C@H]3CN(C(=O)c4ccccc4)CC(=O)N3[C@H]2CO)cc1	0.77
O=C1CN(S(=O)(=O)Cc2ccccc2)C[C@H]2[C@@H](c3ccc(C#CC4CC4)cc3)[C@@H](CO)N12	3.4
COCC(=O)N1CCC2(CC1)CN(Cc1cc(F)ccc1F)[C@@H](CO)c1c2c2ccc(OC)cc2n1C	-0.72
Cc1ccccc1-c1ccc([C@@H]2[C@@H](CO)N3CCCCN(S(C)(=O)=O)C[C@H]23)cc1	1.7
CC(C)NC(=O)Nc1ccc2c(c1)C(=O)N(C)[C@@H]1CC[C@@H](CC(=O)NCc3ccc(F)cc3)O[C@@H]1CO2	-0.86
COc1ccc(-c2ccc([C@@H]3[C@H]4CN(CC5CCOCC5)CCCCN4[C@H]3CO)cc2)cc1	0.21
C[C@@H]1CCCCO[C@@H](CN(C)C(=O)c2ccncc2)[C@H](C)CN([C@@H](C)CO)C(=O)c2cc(NS(=O)(=O)c3cccs3)ccc2O1	0.33
CCCNC(=O)C[C@H]1CC[C@@H]2[C@H](COC[C@@H](O)CN2Cc2ccncc2)O1	-0.15
SMILES	IDE exosite inh
COc1cccc(-c2ccc([C@@H]3[C@@H](CO)N4C(=O)CN(C(=O)C5CCOCC5)C[C@@H]34)cc2)c1	-5.8*
O=C(C1CCOCC1)N1CC(=O)N2[C@H](C1)[C@@H](c1ccc(/C=C/c3ccccc3)cc1)[C@@H]2CO	-7.6*
COc1ccc(-c2ccc([C@H]3[C@@H](CO)N4C(=O)CNC[C@H]34)cc2)cc1	-3.2*
COCC(=O)Nc1ccc2c(c1)[C@@H]1C[C@H](CC(=O)N[C@@H](C)c3ccccc3)O[C@@H](CO)[C@@H]1O2	1.4
COCC#Cc1ccc([C@H]2[C@@H](CO)N3CCCCN(C(=O)COC)C[C@@H]23)cc1	4.1
CC(C)C#Cc1ccc([C@H]2[C@@H](C#N)N(C(=O)c3cccc(F)c3)[C@@H]2CO)cc1	-0.23
COCC(=O)N1CCCCN2[C@H](CO)[C@@H](c3ccc(C#Cc4ccccc4)cc3)[C@H]2C1	-7.1*
C/C=C/c1ccc([C@@H]2[C@@H](CO)N(C(=O)CC)[C@H]2CN(C)S(C)(=O)=O)cc1	2.6
O=C(CN1CCOCC1)N1CCCCN2[C@H](CO)[C@@H](c3ccc(-c4ccccc4F)cc3)[C@H]2C1	1.6
CS(=O)(=O)N1CC(=O)N2[C@H](C1)[C@@H](c1ccc(C#Cc3ccc(F)cc3)cc1)[C@@H]2CO	-0.016
CCS(=O)(=O)N1CC(=O)N2[C@H](CO)[C@@H](c3ccc(-c4ccc(F)cc4)cc3)[C@H]2C1	3.8
CCCNC(=O)N1[C@@H](CO)[C@@H](c2ccc(-c3ccccc3)cc2)[C@@H]1CNC(C)=O	0.87
COc1ccccc1NC(=O)N1CCCCN2[C@@H](CO)[C@H](c3ccc(-c4cccc(F)c4)cc3)[C@@H]2C1	3.1
N#C[C@H]1[C@@H](c2ccc(C#Cc3ccccc3F)cc2)[C@@H](CO)N1C(=O)C1CC1	-3.4*
COCC(=O)N1CCCCN2[C@@H](CO)[C@@H](c3ccc(C#Cc4ccc(OC)cc4)cc3)[C@@H]2C1	0.57
N#C[C@H]1[C@@H](c2ccccc2-c2ccccc2F)[C@H](CO)N1C(=O)C1CCC1	1.4
COCC#Cc1ccc([C@@H]2[C@H](CO)N3C(=O)CN(C(=O)Nc4ccccc4F)C[C@@H]23)cc1	-0.53
CCC(=O)N1CCCCN2[C@H](CO)[C@H](c3ccc(-c4cccnc4)cc3)[C@@H]2C1	-0.2
CC(C)NC(=O)N1CC(=O)N2[C@H](CO)[C@@H](c3ccc(/C=C/c4ccccc4)cc3)[C@@H]2C1	-3.3*
O=C(CC1CC1)N1CC(=O)N2[C@H](CO)[C@H](c3ccc(C#Cc4cccc(F)c4)cc3)[C@H]2C1	-3.9*
OC[C@@H]1[C@H](c2ccc(-c3ccccc3F)cc2)[C@@H]2CN(Cc3cncnc3)CCCCN12	-1.6
C[C@H]1CN([C@@H](C)CO)C(=O)c2ccccc2-c2ccccc2CO[C@@H]1CN(C)C(=O)[C@@H](Cc1ccccc1)N(C)C	-1.5
CS(=O)(=O)N1CCCCN2[C@H](C1)[C@H](c1ccc(Br)cc1)[C@@H]2CO	-0.69
Cn1cnc(S(=O)(=O)N[C@@H]2CC[C@H](CC(=O)NCC3CCCCC3)O[C@H]2CO)c1	-1.1
COc1ccccc1NC(=O)N1CC(=O)N2[C@H](CO)[C@@H](c3ccc(C#CC4CC4)cc3)[C@H]2C1	-0.36
CN1CCCCN2[C@H](CO)[C@H](c3ccc(Br)cc3)[C@@H]2C1	1.1
C/C=C/c1ccc([C@H]2[C@@H](CO)N(C(=O)CC)[C@H]2CN(C)Cc2cncnc2)cc1	-0.73
CCC(=O)N1CC(=O)N2[C@H](CO)[C@H](c3ccc(-c4ccccc4F)cc3)[C@H]2C1	-7.4*
COc1ccccc1-c1ccc([C@H]2[C@H](C#N)N[C@@H]2CO)cc1	-12*
CC(=O)NC[C@H]1[C@@H](c2ccc(C#C[C@@H](C)O)cc2)[C@@H](CO)N1Cc1ccccn1	-0.39
